The record followed here is PubChem BioAssay (EPA / NIEHS).

Each structure is given as a SMILES string. Calls of active or inactive are those of the source. Rule for the calls: active = hit-call score of the fitted dose curve at least 0.9, where 1 is the maximum; inactive = score below 0.9.

Holding throughout (conditions): actives raise or lower the signal
Test [1] is described as follows: CEETOX_H295R_OHPREG: CeeTox H295R High-throughput Steroidogenesis Assay for OH-Pregnenolone (OHPREG) (AID 2283434). The method in brief: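 H295R cells pre-stimulated 48 h with 10 uM forskolin, then exposed 48 h to chemical in 0.1% DMSO. 17alpha-hydroxypregnenolone in medium quantified by MTBE extraction and HPLC-MS/MS; bidirectional fit versus DMSO, viability checked by MTT.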

Test [2] is described as follows: CEETOX_H295R_OHPROG: CeeTox H295R High-throughput Steroidogenesis Assay for OH-Progesterone (OHPROG) (AID 2283435).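 For AC50: human adrenal H295R cells primed 48 h with 10 µM forskolin; 17alpha-hydroxyprogesterone secreted into medium measured by HPLC-MS/MS.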 The method in brief: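 H295R, 10 uM forskolin prestim 48 h; cmpd in 0.1% DMSO 48 h; medium MTBE-extracted, HPLC-MS/MS for OH-progesterone; 7-pt std curve; bidirectional fit vs DMSO; MTT viability, chemicals diluted until viability >/=70%.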
Test [3] in a line: CEETOX_H295R_PROG: CeeTox H295R High-throughput Steroidogenesis Assay for Progesterone (PROG) (AID 2283442).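 For AC50: human H295R adrenal cells primed with 10 µM forskolin before dosing.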 The method in brief: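 Adrenal H295R line, forskolin-stimulated (10 uM, 48 h) before dosing. 48 h exposure, 0.1% DMSO vehicle. Secreted progesterone by reverse-phase HPLC with ESI+ MS/MS quantification; DMSO-normalised bidirectional curve fit.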
Test [4] is described as follows: CEETOX_H295R_11DCORT: CeeTox H295R High-throughput Steroidogenesis Assay for 11-Deoxycortisol (11DCORT) (AID 2283432).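 For AC50: 11-deoxycortisol secreted into the medium measured by LC-MS/MS.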 The method in brief: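 Adrenal carcinoma line H295R, run per OECD 456 with minor changes, was forskolin-stimulated (10 uM, 48 h) before a 48 h chemical exposure at 0.1% DMSO. Secreted 11-deoxycortisol was quantified by HPLC-MS/MS.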
Test [5] in a line: CEETOX_H295R_CORTIC: CeeTox H295R High-throughput Steroidogenesis Assay for Corticosterone (CORTIC) (AID 2283437).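 For AC50: human H295R adrenal cells prestimulated with forskolin before chemical exposure.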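 Note: corticosterone secreted into medium quantified by mass spectrometry.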 The method in brief: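 H295R adrenal cells prestimulated 48 hours with 10 uM forskolin, then exposed 48 hours to chemical in 0.1% DMSO. Corticosterone in medium measured by HPLC-MS/MS after MTBE extraction; MTT viability in the same wells; bidirectional fit versus DMSO.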

Test [6] is described as follows: CEETOX_H295R_CORTISOL: CeeTox H295R High-throughput Steroidogenesis Assay for Cortisol (AID 2283438).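 Note: cortisol secreted into medium quantified by LC-MS/MS.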 The method in brief: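 Forskolin 10 uM 48 h prestim → test cmpd in DMSO (0.1% final) 48 h → medium MTBE-extracted → LC-MS/MS cortisol vs 7-pt std curve. Gain/loss of signal fitted vs DMSO. MTT viability in same wells.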
The nature of test [7]: CEETOX_H295R_DOC: CeeTox H295R High-throughput Steroidogenesis Assay for DOC (AID 2283439). The method in brief: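 Readout: 11-deoxycorticosterone in culture medium by reverse-phase C18 HPLC with ESI+ tandem MS after MTBE extraction. Cells: H295R, forskolin-primed (10 uM, 48 h), chemical-treated 48 h; DMSO 0.1% final. Activity fitted bidirectionally versus DMSO.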
Test [8] in a line: CEETOX_H295R_ESTRADIOL: CeeTox H295R High-throughput Steroidogenesis Assay for Estradiol (AID 2283440).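 Note: estradiol secreted into medium quantified by LC-MS/MS after dansyl derivatisation.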 The method in brief: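 Following OECD 456 with minor changes, H295R cells received 10 uM forskolin for 48 h and then test chemical for 48 h. Hormone output was read by HPLC-MS/MS, with cytotoxic concentrations diluted until MTT viability reached ≥70%.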
The nature of test [9]: CEETOX_H295R_ESTRONE: CeeTox H295R High-throughput Steroidogenesis Assay for Estrone (AID 2283441).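 For AC50: human adrenal H295R cells prestimulated with forskolin for two days.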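 Note: estrone secreted into medium measured by LC-MS/MS after dansyl derivatization.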 The method in brief:
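H295R cells prestimulated 48 h with 10 uM forskolin, then exposed 48 h to chemicals in 0.1% DMSO final; estrone in medium extracted with MTBE, dansyl-derivatized, quantified by HPLC-MS/MS; bidirectional fitting versus DMSO, viability by MTT.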

Test [10] is described as follows: CEETOX_H295R_ANDR: CeeTox H295R High-throughput Steroidogenesis Assay for Androstenedione (ANDR) (AID 2283436). The method in brief: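 H295R cells, following OECD 456 with minor changes, exposed to chemicals for 48 h. Androstenedione in the medium was quantified by HPLC-MS/MS after MTBE extraction. Fitting was bidirectional versus DMSO; chemicals were diluted until MTT viability was ≥70%.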

Broadly, the AC50 is the midpoint of the concentration-response curve, whichever way the signal moves.

In the case of `CC=Cc1ccc(O)c(OC)c1`, the AC50 in test [1] is 37.3 µM (active). Also, the call in test [2] and in test [3] was inactive.

As to `CN1CCN(Cc2cc(-c3ccc4[nH]c(=O)oc4c3)co2)[C@@H](c2ccc(F)cc2)C1`, the call in test [4], in test [1], in test [5], in test [6], in [7] and in test [8] was inactive. In addition, the outcome in [9] was inactive. Moreover, the AC50 was 4.56 µM (active) in [2] and 14.1 µM (active) in test [3].

For `Cc1c(C(=O)O)c(O)cc2c1C(=O)c1c(O)c([C@@H]3O[C@H](CO)[C@@H](O)[C@H](O)[C@H]3O)c(O)c(O)c1C2=O`, the call in [4], in test [1], in test [2], in test [5], in [6] and in test [7] was inactive. Besides, the molecule was classed as inactive in test [8], in test [9] and in [3].

`COC(=O)c1ccc(O)cc1`: the call in test [4], in [1], in test [5], in test [6], in test [7] and in test [8] was inactive. Moreover, the molecule was called inactive in test [9]. For the same molecule, the AC50 in test [2] was 45 µM (active); in [3], 50 µM (active).

As to `Cc1nc(C)nc(N2C[C@@H](C)N(c3ccnc([C@@H](C)O)n3)[C@@H](C)C2)n1`, the result in [4], in test [1], in [2], in [5], in [6] and in test [7] was inactive. For the same molecule, the molecule was called inactive in test [3].

With `CC1(C)CC(N=C=O)CC(C)(CN=C=O)C1` (stereo not drawn), the molecule was classed as inactive in test [1], in [2] and in test [3].

`Nc1ccc2c(c1)C(=O)c1ccccc1C2=O`: the molecule was called inactive in test [4], in test [1], in test [6] and in test [7]. The AC50 in test [2] is 7.84 µM (active); in test [5] it was 4.17 µM (active); in test [3], 6.71 µM (active).

For `Nc1ccc(S(=O)(=O)c2ccc(N)cc2)cc1`, in [1], the outcome was inactive. For the same molecule, the AC50 in [2] is 30.5 µM (active); in test [3], 36.1 µM (active).

Turning to `NC(=O)Cn1c(=O)cc(CCN2CCN(c3nccc4sccc34)CC2)c2ccc(F)cc21`, the AC50 in test [4] is 27.6 µM (active); in [1], 25 µM (active); in [2], 7.83 µM (active); in test [5], 4.46 µM (active); in [6], 25 µM (active); in [7], 16.9 µM (active). For the same molecule, the AC50 in [3] was 2.02 µM (active).

As to `Cc1cccc(Nc2cc(Cl)nc(SCC(=O)O)n2)c1C`, the AC50 in test [4] is 7.04 µM (active); in test [1], 13.1 µM (active); in test [2] it was 8.61 µM (active); in [3], 12.3 µM (active). Further, the outcome in test [10], in test [5], in [6], in test [7], in [8] and in test [9] was inactive.

For the molecule `Oc1ccc2ccccc2c1N=Nc1ccccc1`, in test [1], the molecule was classed as inactive. Also, the AC50 is 10.7 µM (active) in test [8] and 10.1 µM (active) in [9].

On to `Cc1cc(NC(=O)C(=O)O)cc(C)c1Oc1ccc(O)c2c1CCC2`, for which the result in test [4], in test [1] and in [6] was inactive. Also, the AC50 in test [2] was 35 µM (active); in test [5], 34.1 µM (active); in test [7] it was 37.6 µM (active); in test [3], 43.2 µM (active).

In the case of `COc1ccc(C)cc1N`, the molecule was classed as inactive in test [4], in test [1], in [10] and in test [7]. The concentration at half-maximal activity (AC50) in test [2] was 19.3 µM (active); in test [5], 74.3 µM (active); in test [6], 36.7 µM (active); in test [3] it was 33.2 µM (active).

For `Oc1ccc2c(c1)OC[C@@H](N1CCC(O)(c3ccc(F)cc3)CC1)[C@H]2O`, the result in [4], in [1], in [2], in [5], in test [6] and in test [7] was inactive. In addition, the molecule was called inactive in test [8], in [9] and in test [3].

With `Nc1ccccc1N`, the molecule was classed as inactive in test [4], in [1], in test [2], in test [5], in test [6] and in test [7]. Also, the call in test [8], in test [9] and in test [3] was inactive.

Regarding `C=CCc1ccc(O)c(OC)c1`, the molecule was classed as inactive in [1], in [2] and in test [3].

As for `C[C@]12C=CC(=O)C=C1CC[C@@H]1[C@@H]2C(=O)C[C@@]2(C)[C@H]1CC[C@]2(O)C(=O)CO`, the outcome in test [2], in test [8] and in test [9] was inactive.

For `c1cc(-c2ccncc2)ccn1`, the molecule was classed as inactive in test [4], in test [1], in test [2], in [5], in [6] and in test [7]. The molecule was called inactive in test [8], in [9] and in test [3].

Turning to `Cc1nc(-c2ccc3c(c2)CCN(CCC2CCC(NC(=O)/C=C/c4ccc(F)cc4)CC2)CC3)no1` (stereo not drawn), the AC50 in test [4] was 0.199 µM (active); in [1], 0.0518 µM (active); in test [2], 0.224 µM (active); in test [10] it was 0.365 µM (active); in test [7], 0.0532 µM (active); in [3], 0.0391 µM (active). Also, the call in test [5], in test [6], in test [8] and in test [9] was inactive.

`CCOc1ccc2c(c1)C(C)=CC(C)(C)N2`: the molecule was called inactive in test [1]. For the same molecule, the AC50 in test [2] was 2.44 µM (active); in test [10], 36.4 µM (active); in [3] it was 16.7 µM (active).

On to `COc1ccc2c(c1)c(CC(=O)O)c(C)n2C(=O)c1ccc(Cl)cc1`, for which the outcome in test [4], in [1], in test [2], in test [10], in test [5] and in test [6] was inactive. Besides, the call in test [7] and in [3] was inactive.

For `COc1ccc(S(=O)(=O)N2C(=O)[C@@](c3ccccc3OC)(N3C[C@H](O)C[C@H]3C(=O)N(C)C)c3cc(Cl)ccc32)c(OC)c1`, the call in test [4], in test [1], in [10], in test [5], in test [6] and in [7] was inactive. Besides, the call in test [3] was inactive. The AC50 in test [2] is 5.43 µM (active).
